The nature of assay [1]: Cellular viability qHTS for adrenocortical cancer (ACC) cell line SW-13 (AID 1963989).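 Further: cells grown in serum-free medium with ITS supplement; nearly all actives have a fitted effect of over 65% in size.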 The settings on record: SW-13 ACC cells viability, CellTiter-Glo, 48 h; activity (max response): active compounds read low. Put shortly: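 Here, serum-free SW-13 cultures were dosed up to 46 uM. Following 48 h, ATP-dependent luminescence (CellTiter-Glo) reported viable cells, and logistic modeling produced IC50 values.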
For orientation: In qHTS, concentration-response curves come from the screen itself.

Assay [2] in a line: Cellular viability qHTS for adrenocortical cancer (ACC) cell line NCI-H295R (AID 1963990). Further: nearly all actives have a fitted effect of over 60% in size. Further: potency means the concentration at half of the fitted maximal effect. Put shortly: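 Viability of NCI-H295R after 48 h of treatment (final up to 46 uM) measured through cellular ATP luminescence.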

Structures are written as SMILES. Several values for one entry are separate records, joined by “and”; a condition that tells them apart may be missing. Equal entries are not always repeated. Records with an inconclusive call do not appear. Where a call stands in place of a potency, no number is given. Unmarked numbers belong to inactive results. Activity calls are given as the source filed them. The call rests on the fitted dose curve; in most records, active means well fitted cell-killing curve with a large enough effect; inconclusive means small, poorly fitted or top-dose-only effect; inactive means flat fitted curve, though single readings scatter.

These results are taken from PubChem BioAssay (NCATS).

`C[C@]12CC[C@H]3[C@@H](CCC4=CC(=O)CC[C@@H]43)[C@@H]1CC[C@@H]2OC(=O)CCC1CCCCC1`: the activity (max response) in assay [1] is -4.2%. Moreover, the Potency result in assay [2] is “inactive”.
Regarding `O=c1oc2ccccc2c(O)c1C(CC(O)c1ccc(-c2ccc(Br)cc2)cc1)c1ccccc1` (centres undefined), the Potency in assay [2] was 18.4 µM (active).
For `O=S(=O)(c1ccc(Cl)cc1)c1ccc(Cl)cc1`, the Potency entry in assay [2] was “inactive”.
`O=C(O)C1=CCCN(CCOC(c2ccc(C(F)(F)F)cc2)c2ccc(C(F)(F)F)cc2)C1`: the Potency result in assay [2] is “inactive”.
Still for that read-out and setting: the result for `C[C@@H]1CC[C@H]2[C@@H](C)C(=O)O[C@@H]3O[C@@]4(C)CC[C@@H]1[C@]32OO4` reads “inactive”.
`Cn1c(/C=C/CO)c(CO)c2c1C(=O)C=C(N1CC1)C2=O`: the activity (max response) in assay [1] was -6.24%. The Potency entry in assay [2] is “inactive”.
The corresponding values for `COP(=S)(OC)SCN1C(=O)c2ccccc2C1=O` are 6.58% and “inactive”.
The corresponding values for `CCCN1CCC[C@@H]2Cc3[nH]ncc3C[C@H]21` are 1.08% and “inactive”.
For `CC(=O)O[C@@]12CO[C@@H]1C[C@H](O)[C@@]1(C)C(=O)[C@H](O)C3=C(C)[C@@H](O)C[C@@](O)([C@@H](OC(=O)c4ccccc4)[C@H]21)C3(C)C`, the Potency result in assay [2] was “inactive”.
On to `O=C1C(I)=CC(=C(c2cc(I)c(O)c(I)c2)c2ccccc2C(=O)O)C=C1I`, for which the Potency in assay [2] is 20.6 µM (active).
Same read-out and setting: the result for `O=C(CCCN1CCC(n2c(=O)[nH]c3ccccc32)CC1)c1ccc(F)cc1` reads “inactive”; that for `CCc1cc2c(s1)-n1c(C)nnc1CN=C2c1ccccc1Cl`, “inactive”.
Still for that read-out and setting: the result for `CCN[C@@H](C)Cc1cccc(C(F)(F)F)c1` reads “inactive”.
Consider `C[C@@H]1CC2=CC(=O)CC[C@@H]2[C@H]2CC[C@@]3(C)[C@@H](CC[C@]3(C)O)[C@@H]21`, for which the Potency entry in assay [2] is “inactive”.
Consider `C[C@]12CC[C@H]3[C@@H](CCC4=CC(=O)CC[C@@H]43)[C@@H]1CC[C@@H]2OC(=O)CCc1ccco1`, for which the Potency in assay [2] was 18.4 µM (active).
On to `CCC1(CCC(C)C)C(=O)NC(=O)NC1=O`, for which, in assay [2], the Potency entry is “inactive”.
On the same count and under the same terms, the value for `CC(N[C@H]1C[C@@H]1c1ccccc1)c1ccc2c(c1)OCCO2` (some centres undefined) was “inactive”.
`CC(C)(C)CC(C)(C)c1ccc(O)cc1`: the Potency in assay [2] was 8.91 µM (active) and 13 µM (active).
Take `C#C[C@]1(O)CC[C@H]2[C@@H]3CCC4=CC(=O)CC[C@]4(C)[C@H]3CC[C@@]21C`: in assay [1], the activity (max response) was 3.93%. For the same molecule, the Potency entry in assay [2] is “inactive”.
